“And” between values parts separate entries of the source, which are not always exact repeats. Identical values can stand only once. Results filed as inconclusive are left out. More than one record can exist for a structure, and the calls need not agree. The source made the active and inactive calls. How the source made its calls: active means hit-call score of the fitted dose curve at least 0.9, where 1 is the maximum; inconclusive means response in the unintended direction; inactive means score below 0.9.

This passage reports AC50 and outcome results from PubChem BioAssay (EPA / NIEHS).

The test system of this test is turtle Estrogen Receptor (ERa), gene 101933533. The test can be described thus: ATG_trERa_XSP2: Attagene TRANS-FACTORIAL Multi-Species (XSP2) HepG2 Assay for turtle Estrogen Receptor (ERa) (AID 2283812).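 Further: actives raise reporter signal above DMSO so AC50 reflects agonist activity.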 The protocol: ATG_XSP2_multi-species_TRANS is a cell-based, multiplexed assay created by modifying the existing Attagene TRANS-FACTORIAL system to include a panel of nuclear receptors from some or all the following species: human (Homo sapiens), mouse (Mus musculus), frog (Xenopus laevis), zebrafish (Danio rerio), chicken (Gallus gallus), and turtle (Chrysemys picta). The ECOTOX-FACTORIAL format uses HepG2, a human liver cell line, with measurements taken at 24 hours after chemical dosing in a 24-well plate. Xsp2 included 3 nM 6-alpha-fluorotestosterone and 1.5 nM norgestrel to stimulate the androgen receptor.ATG_trERa_XSP2 is one of 29 assay components measured or calculated from the ATG_XSP2_multi-species_TRANS assay. It is designed to make measurements of mRNA induction, a form of inducible reporter, as detected with fluorescence intensity signals by Reverse transcription polymerase chain reaction (RT-PCR) and Capillary electrophoresis technology.The assay endpoint ATG_trERa_XSP2 was analyzed in the positive analysis fitting direction relative to DMSO as the negative control and baseline of activity. Using a type of inducible reporter, measures of mRNA for gain-of-signal activity can be used to understand the reporter gene at the transcription factor-level as they relate to the gene ER. Furthermore, this assay endpoint can be referred to as a primary readout, because this assay has produced multiple assay endpoints where this one serves a reporter gene function. To generalize the intended target to other relatable targets, this assay endpoint is annotated to the nuclear receptor intended target family, where the subfamily is steroidal.
Human liver HepG2 cells are transiently transfected with multiple reporter transcription units (MRTUs) in 6-well plates using FuGene 6 reagent (Roche; 3 ml FuGene/1 mg DNA). The MRTU constructs are regulated by a cis-regulating element (promoter). […] A major difference between the CIS and TRANS system is that in CIS activities of endogenous TFs are measured, whereas the TRANS assay evaluates changes in activities of exogenous, chimeric NR-Gal4 proteins. […] At the end of 24 hour incubation, total RNA was isolated using TriZol reagent (Invitrogen). The isolated RNA is then reverse-transcribed using oligo(dT) primer and Mo-MLV reverse transcriptase (Invitrogen) with DNAse I (Ambion) treatment for 30 min. The one-tenth of the produced cDNA was amplified by PCR using Taq DNA polymerase (Invitrogen) and two reporter sequence-specific primers. The PCR products were fluorescently labeled by primer extension with 6-arboxyfluorescein (6-FAM) 5'-labeled reporter sequence-specific primer (2 min at 95 C, 20 s at 68 C and 10 min at 72 C) and these products were digested with 5U of HpaI (New England Biolabs) for 2h at 37 C. The fragments were purified using Qiaquick PCR columns (Qiagen), analyzed on an ABI 3130xL genetic analyzer (Applied Biosystems) with peak positions identified by using a set of X-rhodamine (ROX)-labeled MapMarker1000 molecular weight standards (BioVentures). The raw capillary electrophoresis data was processed using Attagraph software (Attagene).
Usually AC50 stands for the concentration giving half of the maximal activity seen. As for `CCN(Cc1c(F)cccc1Cl)c1c([N+](=O)[O-])cc(C(F)(F)F)cc1[N+](=O)[O-]`, the AC50 was 2.15 µM (active) and the outcome was inactive.
In the case of `C#C[C@]1(O)CC[C@H]2[C@@H]3CCC4=CC(=O)CC[C@@H]4[C@H]3CC[C@@]21CC`, the outcome was inactive and the AC50 was 0.522 µM (active).
Regarding `C=CCOC(Cn1ccnc1)c1ccc(Cl)cc1Cl` (stereo unspecified), the result was inactive.
For the compound `CC(C)CCCCCCc1ccc(O)cc1`, the AC50 was 0.989 µM (active).
On the same count and under the same terms, as for `CN(C)C(=O)Nc1ccc(Cl)c(Cl)c1`, the figure is 25.1 µM (active) and 18 µM (active); as for `CC1(C)C(C=C(Cl)Cl)C1C(=O)OCc1cccc(Oc2ccccc2)c1` (stereo unspecified), 42.3 µM (active).
In the case of `CC(C)(c1ccc(O)cc1)c1ccc(O)cc1`, the AC50 was 0.189 µM (active).
On to `CC(=O)S[C@@H]1CC2=CC(=O)CC[C@]2(C)[C@H]2CC[C@@]3(C)[C@@H](CC[C@@]34CCC(=O)O4)[C@H]12`, for which the compound was called inactive.
Consider `N[C@@H](Cc1cc(I)c(Oc2ccc(O)c(I)c2)c(I)c1)C(=O)O`, for which the AC50 was 359 nM (active) and 3.85 µM (active).
As for `CCCCC(CC)CN1C(=O)C2C3C=CC(C3)C2C1=O` (stereo unspecified), the result was inactive.
In the case of `O=C(c1ccc(O)cc1O)c1ccc(O)cc1O`, the AC50 was 2.86 µM (active).
On the same count and under the same terms, the result for `CCCCC(CC)COC(=O)c1ccccc1C(=O)O` (stereo unspecified) reads 27.1 µM (active).
In the case of `Oc1ccc(C(c2ccc(O)cc2)C(Cl)(Cl)Cl)cc1`, the compound was classed as inactive.
Turning to `CSC(=O)c1cccc2nnsc12`, the call was inactive.
